{"source": "PubChem BioAssay (NCATS)", "note": "Records with an inconclusive call do not appear. Where a call stands in place of a potency, no number is given. Calls of active or inactive are those of the source. Calls follow the shape of the dose curve; as a rule, active = well fitted cell-killing curve with a large enough effect; inconclusive = small, poorly fitted or top-dose-only effect; inactive = no such curve, though single readings can be large or run the other way. Potency is read from the fitted curve at half-maximal effect.", "data": [{"experiment": "qHTS of pediatric cancer cell lines to identify multiple opportunities for drug repurposing: Primary screen for Rh41 cells (AID 1347108); also: nearly all actives have a fitted effect of over 70% in size", "settings": "Rh41 rhabdomyosarcoma viability, CellTiter-Glo luminescence, 48 h; series mostly up to 46 µM", "summary_of_the_method": "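CRCs from 8- or 11-point titrations (lowest final 0.59 nM NPC, 0.78 nM MIPE). Cell viability: CellTiter-Glo after 48 h incubation, 15 min room-temperature development, luminescence imaging.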", "values": [{"smiles": "O=C(NCCCCN1CCOCC1)c1cc2ccccc2o1", "Potency": "inactive"}, {"smiles": "CC(C)(CO)[C@@H](O)C(=O)NCCC(=O)O", "Potency": "inactive"}, {"smiles": "FC(F)(F)c1ccc(C=Cc2nc(COc3ccc(CCCCn4ccnn4)cc3)co2)cc1", "Potency": "0.469 µM (active)"}, {"smiles": "CC1(C)OC2CC3C4CC(F)C5=CC(=O)C=CC5(C)C4C(O)CC3(C)[C@]2(C(=O)CO)O1", "note": "(some centres not stated)", "Potency": "inactive"}, {"smiles": "CC(C)N(CCCNC(=O)Nc1ccc(C(C)(C)C)cc1)C[C@H]1O[C@@H](n2cc(Br)c3c(N)ncnc32)[C@H](O)[C@H]1O", "Potency": "18.7 µM (active)"}, {"smiles": "O=c1[nH]c(=O)n([C@H]2C[C@@H](O)[C@@H](CO)O2)cc1C(F)(F)F", "Potency": "inactive"}, {"smiles": "C#C[C@]1(O)CC[C@H]2[C@H]3CCc4cc(OC)ccc4[C@H]3CC[C@@]21C", "Potency": "inactive"}]}]}
